Screens: PubChem, The Scripps Research Institute Molecular Screening Center
Sampled rows, rich in hits. Any-hit rate of the full collection: about 2.9%.
PLC-gamma1 inh: PLC-gamma1 enzyme inhibitors, primary screen, biochemical, fluorescence, purified enzyme. 1-phosphatidylinositol 4,5-bisphosphate phosphodiesterase gamma-1 (Homo sapiens), P19174. fluorogenic substrate. inhibition, % at 12.2 µM. hit rate 0.84% among 370,000; in the data active = inhibition above about 9.5%
ADAM17 inh: ADAM17 inhibitors, primary screen, biochemical, QFRET; hit rate 0.83% among 370,000; inhibition, % at 6.95 µM; AID 720648, 2013; recombinant ADAM17, EDANS/DABCYL FRET peptide cleavage;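 active = inhibition above the mean of compounds lying between control limits plus 3 SD, set per campaign, cut at about 8.5% in these data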
KLK7 zymogen act: proKLK7 zymogen activators, primary screen, biochemical, fluorescence intensity; Kallikrein-7 (Homo sapiens), P49862; purified proKLK7, EDANS-DABCYL substrate fluorescence; 100% is mature enzyme control, 0% vehicle; activation, % at 7 µM; hit rate 0.9% among 370,000; AID 652039, 2013;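 active = activation above the mean of all tested compounds plus 3 SD, computed per campaign excluding outliers beyond control limits, cut at about 13% in these data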
Target sequence (P49862 whole entry, looked up): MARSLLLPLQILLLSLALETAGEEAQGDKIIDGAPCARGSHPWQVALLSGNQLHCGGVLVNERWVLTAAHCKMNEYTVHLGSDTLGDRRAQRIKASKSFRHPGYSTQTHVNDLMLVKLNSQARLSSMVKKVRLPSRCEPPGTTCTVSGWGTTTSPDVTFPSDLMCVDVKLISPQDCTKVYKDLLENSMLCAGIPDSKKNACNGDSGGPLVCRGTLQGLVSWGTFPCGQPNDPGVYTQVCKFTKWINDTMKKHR
PLC-beta3 inh: human PLC-beta3 inhibitors, primary screen, biochemical, fluorescence | 1-phosphatidylinositol 4,5-bisphosphate phosphodiesterase beta-3 (Homo sapiens), Q01970 | Purified PLC-beta3, fluorogenic substrate | inhibition, % at 12.2 µM | hit rate 0.18% among 370,000; in the data active = inhibition above about 11%
ADAM10 inh: human ADAM10 inhibitors, primary screen, biochemical, QFRET, HTS; hit rate 0.62% among 370,000; AID 720582, 2013; inhibition, % at 7 µM; recombinant ADAM10, EDANS/DABCYL FRET peptide cleavage, 3 h;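 active = inhibition above a per-campaign cutoff equal to the mean of compounds falling between control-based bounds plus 3 SD, cut at about 20% in these data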
ADAM10 confirm: human ADAM10 inhibitors, confirmation, biochemical, QFRET, triplicate. hit rate 1% among 2,100. shares compounds with ADAM10 inh. ADAM10 QFRET peptide cleavage, EDANS fluorescence. inhibition, % at 6.95 µM;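 active = inhibition above about 20% chosen separately for each screening run, limit read from the data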
ADAM17 counter: ADAM17 inhibitors, counter-screen for ADAM10 exosite inhibitor project, biochemical, QFRET, high throughput; shares compounds with ADAM10 inh; ADAM17 QFRET peptide cleavage, EDANS fluorescence; inhibition, % at 6.95 µM; hit rate 0.5% among 2,100; AID 743214, 2013;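 active = mean triplicate inhibition above the solvent-only control wells' mean plus 3 SD, cut at about 12% in these data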
Large screens that a line does not name were inactive (follow-up assays come after a bar, where shown).

CCCSc1ccc([C@@H]2[C@@H]3C(=O)N(CC)C(=O)[C@@H]3[C@]3(C(=O)OC)CCCCN23)cc1	none
COc1ccc([N+](=O)[O-])cc1NC(=O)Nc1ccccc1	none
Cc1csc(SCC(=O)c2c(N)n(CC(C)C)c(=O)n(C)c2=O)n1	none
O=C(C1CCCCC1)N1CCC(c2nc3c(nnn3Cc3ccccc3Cl)c(=O)[nH]2)CC1	none
COCCCNC(=O)C[C@H]1C[C@@]2(C(=O)OC)C(=C[C@H](C(C)(C)C)O[C@@H]2C)N(CCC2=CCCCC2)C1=O	none
CCOc1ccccc1NC(=O)C(OC(=O)c1ccc(CC)cc1)c1ccccc1 (stereo not drawn)	none
Cc1cccc(NC(=S)NNC(=O)c2cccc([N+](=O)[O-])c2)c1	ADAM10 inh 21 | ADAM10 confirm inactive | ADAM17 counter inactive
N#Cc1c(NC(=O)CSc2n[nH]c(N)n2)oc(-c2ccccc2)c1-c1ccccc1	ADAM10 inh 20 | ADAM10 confirm inactive | ADAM17 counter inactive
COc1ccc(-n2c(Cc3cccn3C)nnc2SCC(=O)Nc2ccc(Cl)cc2)cc1	ADAM10 inh 86 | ADAM10 confirm inactive | ADAM17 counter inactive
Cn1cc(CCOCc2ccc(Br)cc2)c2ccccc21	none
CN1C(=O)c2cc(NS(C)(=O)=O)ccc2OC[C@H]2O[C@@H](CC(=O)NCc3ccc(-c4ccccc4)cc3)CC[C@@H]21	none
O=C(CCc1ccccc1)N[C@H]1[C@H](OC(=O)c2ccco2)CCC[C@@]12C(=O)N(Cc1ccccc1)c1ccccc12	ADAM10 inh 21 | ADAM10 confirm inactive | ADAM17 counter inactive
O=C(Nc1ccc(C(O)(C(F)(F)F)C(F)(F)F)cc1)c1ccc(Cl)cc1	ADAM10 inh 23 (no result: KLK7 zymogen act) | ADAM10 confirm inactive | ADAM17 counter inactive
CC1CCN(CCCNC(=O)c2ccc3c(=O)n(Cc4ccc(Cl)cc4)c(=S)[nH]c3c2)CC1	none
COc1cccc(C(CNc2ccc(S(=O)(=O)N3CCN(C)CC3)cc2[N+](=O)[O-])N(C)C)c1 (stereo not drawn)	none
Nc1nc2c(ncn2[C@@H]2O[C@H](C(=O)NCCCN3CCCC3=O)[C@@H](O)[C@H]2O)c(=O)[nH]1	none
Cc1ccc(Nc2c([N+](=O)[O-])cc(C(=O)N3CC(=O)Nc4ccccc43)cc2[N+](=O)[O-])c(C)c1	ADAM10 inh 20.4 | ADAM10 confirm inactive | ADAM17 counter inactive
COc1cccc(N=NC2C(=O)N(C(N)=S)N=C2C)c1 (stereo not drawn)	ADAM10 inh 20.7 | ADAM10 confirm inactive | ADAM17 counter inactive
C[C@@H]1CNC(=O)c2c(C(=O)N(C)Cc3ccccc3)ncn21	none
Cc1[nH]nc2c1C(c1ccc(F)cc1)N(c1ccccc1)C2=O (stereo not drawn)	none
Cc1cc(Br)c2c(c1)/C(=C/C(=O)c1cccs1)C(=O)N2	ADAM10 inh 20 | ADAM10 confirm inactive | ADAM17 counter inactive
CCCCCCCOc1ccc(C2(C)NC(=O)NC2=O)cc1 (stereo not drawn)	ADAM10 inh 21 | ADAM10 confirm inactive | ADAM17 counter inactive
CC(=O)Oc1ccc2ccccc2c1C(NC(=O)Cc1ccccc1)c1ccc(Cl)cc1 (stereo not drawn)	ADAM10 inh 22 | ADAM10 confirm inactive | ADAM17 counter inactive
O=S(Cc1ccc(Br)cc1)Cc1nnc(SCc2ccc(Br)cc2)n1-c1ccccc1 (stereo not drawn)	ADAM10 inh 22 | ADAM10 confirm inactive | ADAM17 counter inactive
Nc1[nH]c(C(=O)c2ccccc2)c(-c2cccnc2)c1C(=O)NCCc1c[nH]c2ccccc12	none (no result: KLK7 zymogen act)
COCCCNC(=O)Cn1cc2c(n1)CCC(C)C2 (stereo not drawn)	ADAM10 inh 86.6 | ADAM10 confirm inactive | ADAM17 counter inactive
CC(C)(C)OC(=O)CNC(=O)c1nc[nH]c1C(=O)NCc1ccc(CNC(=O)OC(C)(C)C)cc1	none
